# Reference: PubChem BioAssay (NCATS)
# Unmarked numbers belong to inactive results. Inconclusive results are not listed. Where a call stands in place of a potency, no number is given. Calls of active or inactive are those of the source. The call rests on the fitted dose curve; in most records, active means well fitted curve in the direction sought with a large enough effect; inconclusive means small, poorly fitted or top-dose-only effect, or another doubt; inactive means no such curve, though single readings can be large; an effect the other way counts as inactive or inconclusive.
# How the values were obtained:
# [1] = target: Rap guanine nucleotide exchange factor 3 (Homo sapiens) (UniProt O95398); experiment: Confirmatory qHTS for agonist of cAMP-regulated guanine nucleotide exchange factor 3 (EPAC1) (AID 1645881);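 further: EPAC1 catalysed release of BODIPY-GDP from Rap1B seen as fluorescence loss; nearly all actives have a fitted effect of over 75% in size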
# [2] = target: Rap guanine nucleotide exchange factor 4 (Homo sapiens) (UniProt Q8WZA2); experiment: Confirmatory qHTS for agonist of cAMP-regulated guanine nucleotide exchange factor 4 (EPAC2) (AID 1645884);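 further: nucleotide exchange releases bodipy-GDP from Rap1 and this lowers its fluorescence; nearly all actives have a fitted effect of over 65% in size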
# [3] = target: Rap guanine nucleotide exchange factor 3 (Homo sapiens) (UniProt O95398); experiment: Counterscreen qHTS for agonist of cAMP-regulated guanine nucleotide exchange factor 3 (EPAC1) (AID 1645889); further: nearly all actives have a fitted effect of over 40% in size
# Method in brief: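 Measured: fluorescence of BODIPY-GDP bound to Rap1B, which falls as exchange proceeds. Conditions include 50 uM competing GDP, 5 and 30 min reads, and a later cAMP challenge for antagonist detection.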
# [4] = target: Rap guanine nucleotide exchange factor 4 (Homo sapiens) (UniProt Q8WZA2); experiment: Confirmatory qHTS for antagonist of cAMP-regulated guanine nucleotide exchange factor 4 (EPAC2) (AID 1645885); further: nearly all actives have a fitted effect of over 25% in size
# [5] = target: DNA dC->dU-editing enzyme APOBEC-3G (Homo sapiens) (UniProt Q9HC16); experiment: qHTS for inhibitors of Vif-A3G interactions: Validation (AID 588379)
# Method in brief: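 HeLa cells stably expressing Vif and A3G-eYFP, 700 cells/well, incubated overnight at 37 deg C, then exposed to compound overnight at 37 deg C. Inhibition of Vif-mediated degradation read as increased yellow fluorescence (Ex 488/Em 500-530) by laser-scanning cytometry.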
# Sequence of Rap guanine nucleotide exchange factor 3 (Homo sapiens) (O95398 whole entry, looked up): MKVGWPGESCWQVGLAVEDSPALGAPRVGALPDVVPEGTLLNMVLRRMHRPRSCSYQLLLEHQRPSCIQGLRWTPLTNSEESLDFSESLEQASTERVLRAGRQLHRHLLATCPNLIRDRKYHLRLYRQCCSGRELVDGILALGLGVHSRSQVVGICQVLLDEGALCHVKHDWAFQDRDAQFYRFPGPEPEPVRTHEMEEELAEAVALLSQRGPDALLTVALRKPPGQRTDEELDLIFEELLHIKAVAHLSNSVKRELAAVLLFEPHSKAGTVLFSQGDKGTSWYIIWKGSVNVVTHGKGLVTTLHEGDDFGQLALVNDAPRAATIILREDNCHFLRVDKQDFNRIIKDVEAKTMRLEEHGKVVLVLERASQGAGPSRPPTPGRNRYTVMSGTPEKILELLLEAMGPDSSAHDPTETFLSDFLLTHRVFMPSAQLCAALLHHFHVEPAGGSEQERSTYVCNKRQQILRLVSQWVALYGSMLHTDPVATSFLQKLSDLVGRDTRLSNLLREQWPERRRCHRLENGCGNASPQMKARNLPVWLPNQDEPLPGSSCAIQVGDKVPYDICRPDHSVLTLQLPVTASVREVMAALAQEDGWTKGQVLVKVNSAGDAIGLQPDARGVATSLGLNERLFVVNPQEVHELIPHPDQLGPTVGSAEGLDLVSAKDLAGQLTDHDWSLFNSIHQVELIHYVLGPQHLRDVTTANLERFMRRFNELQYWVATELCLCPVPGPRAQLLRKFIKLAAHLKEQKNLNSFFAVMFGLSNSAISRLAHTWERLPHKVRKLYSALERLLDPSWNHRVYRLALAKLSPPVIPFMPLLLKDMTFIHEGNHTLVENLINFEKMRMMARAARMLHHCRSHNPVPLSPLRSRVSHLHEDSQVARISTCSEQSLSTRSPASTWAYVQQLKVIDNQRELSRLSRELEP
# Sequence of Rap guanine nucleotide exchange factor 4 (Homo sapiens) (Q8WZA2 whole entry, looked up): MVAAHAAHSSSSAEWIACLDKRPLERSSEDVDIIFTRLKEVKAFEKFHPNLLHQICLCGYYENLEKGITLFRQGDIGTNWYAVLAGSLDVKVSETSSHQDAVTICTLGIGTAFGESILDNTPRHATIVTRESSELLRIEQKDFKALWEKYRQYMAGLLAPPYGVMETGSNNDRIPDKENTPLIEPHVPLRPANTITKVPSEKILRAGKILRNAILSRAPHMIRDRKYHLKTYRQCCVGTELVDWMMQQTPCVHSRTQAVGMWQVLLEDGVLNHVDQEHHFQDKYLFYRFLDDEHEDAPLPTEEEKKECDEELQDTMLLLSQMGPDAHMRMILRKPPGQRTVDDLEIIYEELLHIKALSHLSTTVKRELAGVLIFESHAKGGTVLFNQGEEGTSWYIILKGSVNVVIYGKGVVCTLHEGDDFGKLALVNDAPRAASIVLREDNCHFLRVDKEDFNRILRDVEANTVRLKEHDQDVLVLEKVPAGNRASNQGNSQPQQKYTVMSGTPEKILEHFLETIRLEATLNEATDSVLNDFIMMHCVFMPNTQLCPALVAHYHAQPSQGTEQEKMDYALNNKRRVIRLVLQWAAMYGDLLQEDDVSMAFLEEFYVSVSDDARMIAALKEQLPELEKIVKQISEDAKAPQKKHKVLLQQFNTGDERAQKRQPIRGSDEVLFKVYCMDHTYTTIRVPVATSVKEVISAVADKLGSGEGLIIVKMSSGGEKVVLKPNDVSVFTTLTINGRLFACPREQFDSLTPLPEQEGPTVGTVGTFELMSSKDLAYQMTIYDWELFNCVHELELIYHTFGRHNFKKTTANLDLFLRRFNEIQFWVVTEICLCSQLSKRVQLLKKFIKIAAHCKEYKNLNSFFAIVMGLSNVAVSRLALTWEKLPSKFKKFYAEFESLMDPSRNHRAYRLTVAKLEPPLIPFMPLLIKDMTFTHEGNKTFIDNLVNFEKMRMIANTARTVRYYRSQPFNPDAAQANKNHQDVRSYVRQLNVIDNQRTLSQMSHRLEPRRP
# Sequence of DNA dC->dU-editing enzyme APOBEC-3G (Homo sapiens) (Q9HC16 whole entry, looked up): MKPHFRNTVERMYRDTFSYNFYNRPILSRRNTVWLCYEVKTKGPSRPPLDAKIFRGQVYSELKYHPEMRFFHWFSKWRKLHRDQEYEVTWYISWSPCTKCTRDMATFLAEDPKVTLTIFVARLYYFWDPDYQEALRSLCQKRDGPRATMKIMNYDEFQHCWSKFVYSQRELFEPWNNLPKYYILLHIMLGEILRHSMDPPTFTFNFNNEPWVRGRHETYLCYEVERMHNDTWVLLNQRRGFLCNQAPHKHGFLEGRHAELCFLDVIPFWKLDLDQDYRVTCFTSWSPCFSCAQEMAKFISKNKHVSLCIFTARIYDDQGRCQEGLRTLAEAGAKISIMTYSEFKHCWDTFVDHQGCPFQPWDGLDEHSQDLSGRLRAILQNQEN
smiles,measurement,setting,value
Cc1ccc(S(=O)(=O)c2nc(-c3ccco3)oc2SC(C)C)cc1,Potency,[1],inactive
same,activation,[2],"4.44% [at 17.1 µM, percent relative to cAMP agonist control]"
same,activation,[3],16.5% [at 30.8 µM]
COc1ccc(C(=O)c2ccccc2Cl)cc1OC,Potency,[1],inactive
same,Potency,[2],inactive
same,Potency,[3],inactive
COc1ccc2c(c1)Cc1sc(NC(=O)c3ccccc3Br)nc1-2,Potency,[1],inactive
same,outcome,[4],inactive [at 12.7 µM]
Cc1cc[n+](-c2[nH]c(=O)sc2/C=N/N=C(\[O-])c2ccccc2)cc1,Potency,[1],inactive
same,Potency,[4],inactive
COc1ccc(CCC(=O)N(C)CC(=O)Nc2ccc(Cl)c(C(F)(F)F)c2)cc1,Potency,[1],inactive
same,Potency,[2],inactive
same,Potency,[3],inactive
COC1/C=C/OC2(C)Oc3c(C)c(O)c4c(O)c(c(/C=N/N5CCN(C)CC5)c(O)c4c3C2=O)NC(=O)/C(C)=C/C=C/C(C)C(O)C(C)C(O)C(C)C(OC(C)=O)C1C (centres undefined),outcome,[5],inactive
same,Potency,[1],inactive
same,Potency,[2],inactive
CCCN(CC(=O)Nc1ccccc1C)C(=O)c1oc2ccc(OCC)cc2c1C,Potency,[1],inactive
same,Potency,[2],inactive
same,Potency,[3],inactive
